Values joined by “and” are separate entries in the source; they are usually repeats but may differ in a detail not shown here. Equal entries are not always repeated. Active and inactive are the calls of the source. Unless noted, calls come from the whole dose curve; as a rule, active = well fitted curve in the direction sought with a large enough effect in the repeat runs; inconclusive = weak or mixed curves; inactive = no such curve, though single readings can be large; an effect the other way counts as inactive or inconclusive.
Legend:
[1] = qHTS assay to identify small molecule antagonists of the glucocorticoid receptor (GR) signaling pathway - cell viability counter screen (AID 720693); note: nearly all actives have a fitted effect of over 55% in size; note: potency is the fitted concentration of half-maximal effect
[2] = qHTS assay to identify small molecule antagonists of the androgen receptor (AR) signaling pathway - cell viability counter screen (AID 743033; note: nearly all actives have a fitted effect of over 45% in size; note: potency is the fitted concentration of half-maximal effect)
[3] = qHTS assay to identify small molecule antagonists of the androgen receptor (AR) signaling pathway using the MDA cell line - cell viability counter screen (AID 743041; note: nearly all actives have a fitted effect of over 45% in size)
In short: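 MDA-kb2 AR-luc human breast carcinoma cells (MMTV-luciferase, AR/GR responsive) were treated with compounds plus R1881 agonist for 16 h at 37 °C. Viability was read as CellTiter-Fluor fluorescence in the same wells as the reporter assay.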

[4] = qHTS assay to identify small molecule antagonists of the thyroid receptor (TR) signaling pathway - cell viability counter screen (AID 743064); note: nearly all actives have a fitted effect of over 50% in size; note: potency is the fitted concentration of half-maximal effect
In short: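 CellTiter-Fluor readout, 30 min at 37 °C/5% CO2, following 23.5 h incubation of GH3.TRE-Luc cells with test compound and 1 nM T3 (final).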

[5] = qHTS assay to identify small molecule antagonists of the thyroid receptor (TR) signaling pathway (AID 743065); note: nearly all actives have a fitted effect of over 55% in size; note: potency is the fitted concentration of half-maximal effect
In short: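 GH3.TRE-Luc rat pituitary cells carrying two TR response elements driving luciferase were plated for 4 h, given compound plus 1 nM T3 (final), and incubated 23.5 h at 37 C. ONE-Glo luminescence measured reporter inhibition; CellTiter-Fluor fluorescence tracked cytotoxicity.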

[6] = system: thyroid hormone receptor (rat, GH3 cells); assay: qHTS assay to identify small molecule agonists of the thyroid receptor (TR) signaling pathway (AID 743066; calls by dose curve)
[7] = molecular target: Estrogen receptor (Homo sapiens) (UniProt P03372); assay: qHTS assay to identify small molecule antagonists of the estrogen receptor alpha (ER-alpha) signaling pathway (AID 743069; active = well fitted curve in the direction sought with a large enough effect in the signal ratio in the repeat runs, not every such curve was filed as active; inconclusive = weak or mixed curves, or effect the other way; inactive = no such curve, though single readings can be large or run the other way; the % refers to the signal ratio; note: potency is the fitted concentration of half-maximal effect)
In short: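 HEK293 cells stably carrying an ER-alpha-UAS-bla beta-lactamase reporter were pre-cultured overnight in 2% charcoal-stripped FBS medium. Test compounds in DMSO were added together with 17beta-estradiol for 18 hr at 37C. Read-out was fluorescence after 2 hr with LiveBLAzer B/G FRET substrate at room temperature.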

[8] = qHTS assay to identify small molecule antagonists of the estrogen receptor alpha (ER-alpha) signaling pathway - cell viability counter screen (AID 743074; calls by dose curve; note: nearly all actives have a fitted effect of over 45% in size; note: potency is the fitted concentration of half-maximal effect)
[9] = molecular target: Estrogen receptor (Homo sapiens) (UniProt P03372); assay: qHTS assay to identify small molecule agonists of the estrogen receptor alpha (ER-alpha) signaling pathway (AID 743075; calls by dose curve)
[10] = molecular target: Estrogen receptor (Homo sapiens) (UniProt P03372); assay: qHTS assay to identify small molecule agonists of the estrogen receptor alpha (ER-alpha) signaling pathway using the BG1 cell line (AID 743079); note: nearly all actives have a fitted effect of over 20% in size; note: potency is the fitted concentration of half-maximal effect
[11] = qHTS assay to identify small molecule antagonists of the estrogen receptor alpha (ER-alpha) signaling pathway using the BG1 cell line (AID 743080; calls by dose curve;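 note: BG1 cells stimulated with 17beta-estradiol alongside compound; series mostly up to about 70 µM; nearly all actives have a fitted effect of over 25% in size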)
In short: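 BG1-Luc-4E2 cells (endogenous full-length ER-alpha, stable 4×ERE-luciferase) were starved 5 days in phenol-red-free medium with 10% charcoal-stripped FBS, plated 24 h, then given compound plus 17beta-estradiol for 21.5 h at 37 C; ONE-Glo luminescence read after 30 min.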

[12] = qHTS assay to identify small molecule antagonists of the estrogen receptor alpha (ER-alpha) signaling pathway using the BG1 cell line - cell viability counter screen (AID 743081);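 note: compound given together with 17beta-estradiol as the ER stimulus; nearly all actives have a fitted effect of over 45% in size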; note: potency is the fitted concentration of half-maximal effect
[13] = molecular target: Aromatase (Homo sapiens) (UniProt P11511); assay: qHTS assay to identify aromatase inhibitors (AID 743083); note: nearly all actives have a fitted effect of over 55% in size; note: potency is the fitted concentration of half-maximal effect
[14] = molecular target: Androgen receptor (Homo sapiens) (UniProt P10275); assay: qHTS assay to identify small molecule antagonists of the androgen receptor (AR) signaling pathway (AID 743035; active = well fitted inhibition curve with a large enough effect in the signal ratio in the repeat runs, not every such curve was filed as active; inconclusive = weak or mixed curves, or effect the other way; inactive = no such curve, though single readings can be large or run the other way; the % refers to the signal ratio; note: potency is the fitted concentration of half-maximal effect)
In short: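 Cell line: GeneBLAzer AR-UAS-bla GripTite (HEK293). Stimulus: R1881 added after compound. Exposure: 16 h, 37C, 5% CO2. Readout: LiveBLAzer B/G FRET fluorescence after 2 h at room temperature.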

[15] = molecular target: Androgen receptor (Homo sapiens) (UniProt P10275); assay: qHTS assay to identify small molecule agonists of the androgen receptor (AR) signaling pathway (AID 743036; active = well fitted activation curve with a large enough effect in the signal ratio in the repeat runs, with a control signal flat, not every such curve was filed as active; inconclusive = weak or mixed curves, or effect the other way; inactive = no such curve, though single readings can be large or run the other way; the % refers to the signal ratio; note: potency is the fitted concentration of half-maximal effect)
In short: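 Following a 4 h settling period, AR-UAS-bla HEK293 cells were dosed with compounds for 16 h at 37C. A 2 h room-temperature incubation with LiveBLAzer B/G FRET substrate preceded the fluorescence measurement.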

[16] = molecular target: Androgen receptor (Homo sapiens) (UniProt P10275); assay: qHTS assay to identify small molecule agonists of the androgen receptor (AR) signaling pathway using the MDA cell line (AID 743040; note: nearly all actives have a fitted effect of over 20% in size; note: potency is the fitted concentration of half-maximal effect)
In short: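 MDA-kb2 breast carcinoma cells stably carrying an MMTV-driven luciferase reporter (AR- and GR-responsive) were seeded and held 5 h at 37C, 0% CO2, then exposed to compounds in DMSO for 16 h. Luminescence was read 30 min after ONE-Glo addition.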

[17] = molecular target: Androgen receptor (Homo sapiens) (UniProt P10275); assay: qHTS assay to identify small molecule antagonists of the androgen receptor (AR) signaling pathway using the MDA cell line (AID 743042; note: nearly all actives have a fitted effect of over 55% in size; note: potency is the fitted concentration of half-maximal effect)
In short: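 MDA-kb2 cells (human breast carcinoma, stably carrying an MMTV-luciferase reporter responsive to AR and GR) were plated at 3,000 cells/well and preincubated 5 hr at 37C, then given compound plus R1881 agonist for 16 h. ONE-Glo luminescence was read.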

[18] = qHTS assay for identifying genotoxic compounds that show differential cytotoxicity against isogenic chicken DT40 cell lines with known DNA damage response pathways - wild type cell line (AID 743012); note: nearly all actives have a fitted effect of over 60% in size; note: potency is the fitted concentration of half-maximal effect
In short: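 Quantitative HTS on parental DT40 cells: 40 h compound treatment at 37 C/5% CO2, with viability then determined by CellTiter-Glo luminescence. Values serve as the DNA repair-proficient reference for differential cytotoxicity.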

[19] = qHTS assay for identifying genotoxic compounds that show differential cytotoxicity against isogenic chicken DT40 cell lines with known DNA damage response pathways - Rev3 mutant cell line (AID 743014); note: nearly all actives have a fitted effect of over 55% in size; note: potency is the fitted concentration of half-maximal effect
[20] = qHTS assay for identifying genotoxic compounds that show differential cytotoxicity against isogenic chicken DT40 cell lines with known DNA damage response pathways - Rad54/Ku70 mutant cell line (AID 743015); note: nearly all actives have a fitted effect of over 60% in size; note: potency is the fitted concentration of half-maximal effect

Measured: Potency

Chain of Androgen receptor (Homo sapiens) (P10275 whole entry, looked up): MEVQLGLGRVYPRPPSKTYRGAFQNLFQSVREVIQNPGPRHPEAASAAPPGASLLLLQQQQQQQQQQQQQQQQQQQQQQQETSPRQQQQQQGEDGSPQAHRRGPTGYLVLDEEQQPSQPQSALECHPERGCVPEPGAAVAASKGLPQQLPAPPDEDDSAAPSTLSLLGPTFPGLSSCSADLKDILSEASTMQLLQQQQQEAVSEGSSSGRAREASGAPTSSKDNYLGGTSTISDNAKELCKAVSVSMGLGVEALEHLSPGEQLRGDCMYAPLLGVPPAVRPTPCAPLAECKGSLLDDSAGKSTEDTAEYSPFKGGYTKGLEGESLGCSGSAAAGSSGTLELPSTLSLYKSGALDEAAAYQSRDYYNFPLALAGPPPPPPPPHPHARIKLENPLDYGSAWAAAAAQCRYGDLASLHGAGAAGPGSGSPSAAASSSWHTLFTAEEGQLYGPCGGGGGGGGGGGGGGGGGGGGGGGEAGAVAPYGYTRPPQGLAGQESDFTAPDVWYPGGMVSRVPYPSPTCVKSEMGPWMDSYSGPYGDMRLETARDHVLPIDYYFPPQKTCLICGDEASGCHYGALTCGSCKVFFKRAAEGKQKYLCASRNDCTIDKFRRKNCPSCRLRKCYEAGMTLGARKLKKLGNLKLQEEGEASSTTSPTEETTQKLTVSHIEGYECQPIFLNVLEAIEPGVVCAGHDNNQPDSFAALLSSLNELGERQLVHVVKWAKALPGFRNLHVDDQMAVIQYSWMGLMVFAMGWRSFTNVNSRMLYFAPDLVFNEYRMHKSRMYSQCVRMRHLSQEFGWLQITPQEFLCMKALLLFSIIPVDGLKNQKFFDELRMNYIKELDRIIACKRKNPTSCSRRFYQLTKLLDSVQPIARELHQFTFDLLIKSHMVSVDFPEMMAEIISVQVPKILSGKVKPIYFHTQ
Chain of Estrogen receptor (Homo sapiens) (P03372 whole entry, looked up): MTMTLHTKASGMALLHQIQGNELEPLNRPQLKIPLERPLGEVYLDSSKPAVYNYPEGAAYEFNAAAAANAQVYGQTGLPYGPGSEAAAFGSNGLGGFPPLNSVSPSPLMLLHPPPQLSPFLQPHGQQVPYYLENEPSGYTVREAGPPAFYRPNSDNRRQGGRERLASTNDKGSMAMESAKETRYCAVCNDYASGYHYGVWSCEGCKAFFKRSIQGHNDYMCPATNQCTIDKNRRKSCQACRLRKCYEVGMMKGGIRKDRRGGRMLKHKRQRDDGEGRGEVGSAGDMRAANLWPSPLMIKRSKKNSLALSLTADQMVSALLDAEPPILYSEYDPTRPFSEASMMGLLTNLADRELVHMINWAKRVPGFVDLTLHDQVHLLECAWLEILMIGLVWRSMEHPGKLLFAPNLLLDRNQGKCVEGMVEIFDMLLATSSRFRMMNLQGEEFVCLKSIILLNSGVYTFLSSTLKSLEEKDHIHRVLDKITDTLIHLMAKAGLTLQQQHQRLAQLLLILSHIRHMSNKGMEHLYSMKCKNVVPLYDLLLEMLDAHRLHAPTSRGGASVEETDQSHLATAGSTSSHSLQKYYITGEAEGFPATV
Chain of Aromatase (Homo sapiens) (P11511 whole entry, looked up): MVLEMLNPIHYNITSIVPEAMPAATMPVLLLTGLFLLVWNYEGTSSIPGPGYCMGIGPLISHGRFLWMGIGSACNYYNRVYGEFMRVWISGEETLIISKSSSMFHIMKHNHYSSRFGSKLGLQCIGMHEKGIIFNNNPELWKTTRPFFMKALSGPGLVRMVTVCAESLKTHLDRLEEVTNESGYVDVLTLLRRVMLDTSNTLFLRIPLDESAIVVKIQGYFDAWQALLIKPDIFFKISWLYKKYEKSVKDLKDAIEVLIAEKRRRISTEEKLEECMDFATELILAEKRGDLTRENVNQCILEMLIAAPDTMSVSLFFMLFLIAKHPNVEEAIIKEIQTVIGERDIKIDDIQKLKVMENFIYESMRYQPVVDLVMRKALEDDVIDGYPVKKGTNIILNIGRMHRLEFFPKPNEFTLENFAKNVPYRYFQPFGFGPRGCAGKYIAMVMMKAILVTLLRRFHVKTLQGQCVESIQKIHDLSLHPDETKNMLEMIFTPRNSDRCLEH

CC(=O)c1cccc([N+](=O)[O-])c1
not listed: [14] | [15] | [16] | [17] | [18] | [19] | [20]
inactive: all other assays above

OCCNCc1ccccc1
not listed: [18] | [19] | [20]
inactive: all other assays above

CCC(=O)O[C@]1(C(=O)CCl)[C@@H](C)C[C@H]2[C@@H]3CCC4=CC(=O)C=C[C@]4(C)[C@@]3(F)[C@@H](O)C[C@@]21C
active: [18] 13.3 µM | [19] 2.37 µM | [14] 7.56 µM | [16] 1.9 nM
not listed: [1] | [2] | [11] | [15] | [20]
inactive: all other assays above

O=C(c1ccc(F)cc1)C1CCN(CCn2c(=S)[nH]c3ccccc3c2=O)CC1
inactive: [2] | [16] | [3] | [17] | [4] | [5] | [6] | [8] | [12] | [13]
active: [18] 18.8 µM | [20] 6.68 µM

COC(C)OC
not listed: [1] | [14] | [15] | [16] | [17] | [20]
inactive: all other assays above

O=C(Nc1ccc(S(=O)(=O)N2CCOCC2)cc1)c1cc(Cl)ccc1NS(=O)(=O)c1ccc(Cl)s1
inactive: [2] | [3] | [9] | [10] | [11] | [12] | [13]
active: [1] 16.9 µM | [5] 18.8 µM

Cc1ccc(N=Nc2c(O)c(C(=O)O)cc3ccccc23)c(S(=O)(=O)O)c1
active: [4] 26.5 µM | [12] 16.7 µM
inactive: [1] | [2] | [6] | [8] | [13]

CCCCCCCCCCCC(=O)OC[C@@H](O)[C@H]1OC[C@H](OCCO)[C@H]1OCCO
active: [19] 53.2 µM
inactive: [1] | [3] | [4] | [5] | [6] | [8] | [9] | [10] | [12]

CC(C)C[C@H]1C(=O)N2CCC[C@H]2[C@]2(O)O[C@](NC(=O)[C@@H]3C=C4c5cccc6[nH]c(Br)c(c56)C[C@H]4N(C)C3)(C(C)C)C(=O)N12
active: [18] 5.31 µM and 11.6 µM | [20] 7.5 µM and 10.4 µM | [5] 13.3 µM and 16.4 µM
inactive: [2] | [6] | [8] | [12]

COS(=O)(=O)C(F)(F)F
not listed: [2] | [3] | [14] | [15] | [16] | [17] | [18] | [19]
inactive: all other assays above

CN1CCC(=C2c3ccccc3Sc3ccccc32)CC1
active: [18] 5.31 µM | [20] 8.41 µM | [2] 23.9 µM | [14] 26.8 µM | [17] 29.8 µM | [4] 5.96 µM | [5] 8.41 µM
inactive: [15] | [16] | [10]

Nc1cccc([N+](=O)[O-])c1
not listed: [1] | [13] | [20]
inactive: all other assays above

O=C(CS)Nc1ccccc1
active: [18] 11.9 µM | [19] 21.1 µM | [20] 18.8 µM | [7] 15.1 µM [inconclusive] | [10] 21.1 µM
inactive: [6] | [8] | [9] | [11] | [13]

CCC(CC)Nc1ccc(C)c(C)c1
not listed: [5] | [14] | [15] | [16] | [17] | [18] | [19] | [20]
inactive: all other assays above

O=S(c1cc(Cl)cc(Cl)c1O)c1cc(Cl)cc(Cl)c1O
inactive: [2] | [16] | [3] | [17] | [6] | [8] | [9] | [10] | [11] | [12] | [13]

c1ccc(C(O[C@H]2CCCN(CCc3ccc4c(c3)OCO4)C2)c2ccccc2)cc1
active: [18] 23.7 µM | [19] 29.8 µM | [20] 29.8 µM | [4] 29.8 µM | [5] 26.6 µM
inactive: [2] | [3] | [7] | [8] | [9] | [10] | [11] | [12]

CCC(C)(C)CC
inactive: [1] | [5] | [6] | [8] | [12]

CCOCC(O)COc1ccc(NC(=O)CC[S+](C)C)cc1 (configuration not stated)
not listed: [14] | [15] | [16] | [17] | [18] | [19]
inactive: all other assays above

c1cc(CCCc2ccncc2)ccn1
active: [13] 13.7 µM
not listed: [14] | [15] | [16] | [17] | [18] | [19] | [20]
inactive: all other assays above

CCOC(=O)Cc1cccc2ccccc12
not listed: [7] | [14] | [15] | [16] | [17] | [18] | [19]
inactive: all other assays above

C[N+](C)(C)CCOC(=O)CCC(=O)OCC[N+](C)(C)C
not listed: [1] | [14] | [15] | [16] | [17]
inactive: all other assays above

O=C(O)c1nc(Cl)c(Cl)c(Cl)c1Cl
inactive: [1] | [2] | [3] | [4] | [5] | [6] | [8] | [12]

COC(=O)C1=C(C)NC(COC(N)=O)=C(C(=O)OC(C)C)C1c1cccc(Cl)c1Cl (configuration not stated)
active: [18] 23.7 µM | [20] 23.7 µM | [15] 10.7 µM | [4] 26.6 µM | [5] 16.8 µM | [13] 29.8 µM
inactive: [2] | [16] | [17] | [8] | [10] | [11]

CCCCCCCCCCCCN1CCCCCC1=O
active: [8] 43.6 µM
inactive: [1] | [2] | [4] | [6] | [12]

C#CCN(C)CCCOc1ccc(Cl)cc1Cl
active: [10] 29.8 µM
not listed: [4] | [11] | [14] | [15] | [16] | [17] | [18] | [20]
inactive: all other assays above

CCCCC(=O)OCC(=O)[C@H]1[C@H](C)C[C@H]2[C@@H]3C[C@H](F)C4=CC(=O)C=C[C@]4(C)[C@@]3(F)[C@@H](O)C[C@@]21C
active: [16] 4.7 nM
inactive: [1] | [2] | [3] | [17] | [4] | [6] | [9] | [10] | [12] | [13]

Cc1cc(C(=O)O)ccc1[N+](=O)[O-]
not listed: [1] | [7] | [14] | [15] | [16] | [17] | [19]
inactive: all other assays above

C[N+]1(C)CCC(OC(=O)C(O)(c2ccccc2)C2CCCC2)C1 (configuration not stated)
inactive: [1] | [2] | [4] | [7] | [9] | [10] | [11] | [12]

O=[N+]([O-])c1ccc2[nH]ncc2c1
not listed: [3] | [14] | [15] | [16] | [17] | [18] | [19]
inactive: all other assays above

CC(=O)OC[C@H]1O[C@@H](n2ncc(=O)[nH]c2=O)[C@H](OC(C)=O)[C@@H]1OC(C)=O
active: [14] 5.35 µM | [7] 2.68 µM [inconclusive]
not listed: [2] | [15] | [18] | [19] | [20]
inactive: all other assays above

From PubChem BioAssay (Tox21)
